# Bioassay records: PubChem BioAssay, The Scripps Research Institute Molecular Screening Center
# Shown are actives, neighbours in structure and some others; about 1.3% of the full set was active somewhere.
# GALR2 blocker – antagonists of human galanin receptor 2 (GALR2) | 140,000 compounds, 0.39% hits | GALR2-expressing cells, antagonist mode | inhibition, % at 4 µM; in the data active = inhibition above about 27%;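 also: cells stimulated with galanin 1-16 at roughly its EC80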
# S1P3 antagonist – S1P3 (human) receptor antagonism; inhibition, % at 4.98 µM; CHO S1P3 NFAT-BLA reporter, FRET fluorescence, antagonist mode; AID 485; 170,000 compounds, 0.27% hits;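 active = inhibition above the plate cutoff, the mean inhibition of test wells on that plate plus 3 SD, cut at about 28% in these data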;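 also: cells challenged with S1P at its EC80 of 0.8 µM; blue over green emission ratio from cleaved BLA substrate after 4 h stimulation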
# S1P4 ag – activates the human S1P4 receptor. 220,000 compounds, 0.35% hits. O95977. activation, % at 4.98 µM. S1P4-expressing cell line, agonist reporter assay. AID 1509; in the data active = activation above about 11%
# Target sequence (O95977 whole entry, looked up): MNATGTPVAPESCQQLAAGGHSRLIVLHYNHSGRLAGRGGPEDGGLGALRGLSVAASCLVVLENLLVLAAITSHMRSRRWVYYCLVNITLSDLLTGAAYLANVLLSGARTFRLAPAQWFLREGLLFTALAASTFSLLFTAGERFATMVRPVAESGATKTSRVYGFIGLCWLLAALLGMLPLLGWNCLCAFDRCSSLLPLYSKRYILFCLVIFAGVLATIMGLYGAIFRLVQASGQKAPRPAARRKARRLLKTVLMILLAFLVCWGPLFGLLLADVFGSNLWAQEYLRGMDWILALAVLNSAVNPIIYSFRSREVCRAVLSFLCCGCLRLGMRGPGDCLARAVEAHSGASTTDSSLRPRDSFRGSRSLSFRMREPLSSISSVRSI
# GALR2 ag – activates the human galanin receptor 2; GALR2-expressing cells, agonist activation read-out; 140,000 compounds, 0.48% hits; activation, % (concentration not given with the values); O43603; in the data active = activation above about 5%, passing the limit was not always enough
# S1P4 antag – antagonists of human S1P4 receptor; O95977; S1P4-expressing cells, antagonist mode, reporter read-out; inhibition, % at 4.98 µM; 220,000 compounds, 0.26% hits; AID 1510; in the data active = inhibition above about 29%
# S1P4 antag cf – human S1P4 antagonism, confirmation; shares compounds with S1P4 antag; S1P4-expressing cell line, antagonist mode, reporter read-out; inhibition, % at 4.98 µM; 520 compounds, 71% hits; AID 1524; in the data active = inhibition above about 30%
# S1P1 antagonist – human S1P1 antagonism as S1P4 antagonist counter-screen. cell-based S1P1 antagonist counterscreen, inhibition. inhibition, % at 4.98 µM. AID 1564. shares compounds with S1P4 antag. 520 compounds, 37% hits; in the data active = inhibition above about 40%;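 also: receptor stimulated with S1P near its EC80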
# A number is an active result; 0 = inactive; - = no result given.
SMILES,GALR2 blocker,S1P3 antagonist,S1P4 ag,GALR2 ag,S1P4 antag,S1P4 antag cf,S1P1 antagonist
COCCNc1ncnc2c1cnn2-c1ccc(Cl)cc1,0,-,0,0,33,0,0
O=C(N/N=C/c1ccc(-c2ccccc2Cl)o1)c1ccccc1,-,0,0,-,0,-,-
Nc1cccc2c1C(=O)N(C(=O)c1ccc(Cl)c(S(=O)(=O)N3CCCCCC3)c1)C2=O,0,-,0,0,31.9,32.9,0
O=C(Nc1nc2ccccc2c(=O)s1)c1ccco1,-,0,0,-,29.5,0,0
CC1(C)C(=O)Nc2ccccc2N1C(=O)COC(=O)c1cc([N+](=O)[O-])ccc1N,0,0,0,0,0,-,-
O=C(Cc1cccc2ccccc12)Nc1ccc(OC(F)F)c(Cl)c1,0,0,0,0,0,-,-
OC1(c2ccc(Br)cc2)CN(c2ccccc2)C2=[N+]1CCS2 (stereo not drawn),-,0,0,-,30,0,0
COCCCN1CCN(C2Cc3ccccc3Sc3ccc(Cl)cc32)CC1 (stereo not drawn),0,0,0,0,29,0,0
CC(C)(C)c1ccc(-n2nc(C#N)c(Cl)cc2=O)cc1,-,0,0,-,110,120,49
Cc1nc2ccc(NC(=O)c3nn(CC(C)C)c(=O)c4ccccc34)cc2s1,0,0,0,0,40.0,45.5,0
Cc1ccc(/C=C/C(=O)Nc2ccc(S(N)(=O)=O)cc2)o1,-,0,0,-,0,-,-
Cc1cccc(Cn2ncc(Cl)c(Cl)c2=O)c1,0,-,0,0,0,-,-
Cc1ccc(OCCn2cc(/C=N/NC(=O)c3ccncc3)c3ccccc32)cc1,0,0,0,0,0,-,-
CC(C)c1nnc(NC(=O)CCS(=O)(=O)c2nc(-c3cccs3)cc(C(F)(F)F)n2)s1,0,0,0,0,50,109,54
O=C(CSc1nc2ccc([N+](=O)[O-])cc2s1)c1ccc2ccccc2c1,-,0,0,-,0,-,-
CC(O)CNc1nc2ccccc2n1CC(=O)NC12CC3CC(CC(C3)C1)C2 (stereo not drawn),-,0,0,-,0,-,-
CCN(CC)C(=O)CN(c1cccc(Br)c1)S(C)(=O)=O,-,0,0,-,30,0,0
CN1/C(=C/C(=O)c2nc(S(C)(=O)=O)ncc2Cl)C(C)(C)c2ccccc21,0,0,0,0,65.5,111.3,0
COc1ccc(C2=NOC(C(=O)NCc3cccs3)C2)cc1OC (stereo not drawn),0,-,0,0,0,-,-
O=S1(=O)Nc2c(ccc3cccnc23)-c2ccccc21,0,0,0,0,49.6,95.0,88.8
CCOc1ccc(OCc2cccc(C(=O)Nc3ccc(CN4CCCCC4)cc3)c2)cc1,0,0,0,0,0,-,-
Cc1ccc2c(c1)/C(=N/OS(=O)(=O)c1ccccc1)CCS2,0,-,0,0,0,-,-
Cc1cc(C)c(C(=O)Nc2ccc(Br)c(C(F)(F)F)c2)c(C)c1,0,0,0,0,29,53,0
O=C(Nc1cccc(-c2nc3ccccc3s2)c1)c1cc(-n2cnnc2)ccc1Cl,0,-,0,0,31,0,0
CCOC(=O)N1CCC(NS(=O)(=O)c2ccc(NC(C)=O)c(Cl)c2)CC1,-,0,0,-,0,-,-
SMILES,GALR2 blocker,S1P3 antagonist,S1P4 ag,GALR2 ag,S1P4 antag,S1P4 antag cf,S1P1 antagonist
CCCN(CCC)S(=O)(=O)c1ccc(Cl)c([N+](=O)[O-])c1,-,0,0,-,52,100,0
COc1ccc(/C=N/NC(=O)c2cnccn2)c(OC)c1OC,-,0,0,-,0,-,-
COc1ccccc1C(c1nnnn1C(C)(C)C)N1CCCCCC1 (stereo not drawn),0,0,0,0,32,0,0
CC(C)N(c1ccccc1)c1ccc(NC(=O)COC(=O)CCN2C(=O)c3cccc([N+](=O)[O-])c3C2=O)cc1,0,0,0,0,0,-,-
CN(C)/N=C/C=C1\CC/C(=C\c2ccc(Br)cc2)C1=O,0,-,0,0,30,0,0
CCOC(=O)Cn1nc(C)c(NC(=O)COc2ccc([N+](=O)[O-])c(C)c2)c1C,-,0,0,-,39.8,0,0
O=C(Oc1cccc(/C=N/Nc2nc(Nc3ccccc3)nc(N3CCOCC3)n2)c1)c1ccco1,0,0,0,0,37.9,70.3,47.6
CC1=CC(=O)C=C(C)C1=NOS(=O)(=O)c1ccccc1,0,-,0,0,32.7,98.2,0
O=C1SCCC1NS(=O)(=O)c1ccccc1[N+](=O)[O-] (stereo not drawn),-,0,0,-,0,-,-
CC(C)Oc1nc(-c2ccc(Cl)cc2)nc2ccccc12,-,0,0,-,0,-,-
CSc1ccccc1NC(=O)C(=O)c1c[nH]c2ccccc12,-,0,0,-,45,0,47
COc1ccc(-c2cc(-c3nnc(COC(=O)CC4CC5CCC4C5)o3)c3ccccc3n2)cc1OC (stereo not drawn),0,0,0,0,0,-,-
